# Assay outcomes deposited in PubChem BioAssay by several laboratories.
# Most compounds without a hit are left out; they make up all but 4.2% or so of the library.
# AHR act: activators of human aryl hydrocarbon receptor | P35869 | AHR-responsive luciferase reporter cells, luminescence | activation, % at 5 µM | hit rate 2.5% among 320,000 | AID 2796; in the data active = activation above about 47%;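 also: 0% = vehicle wells and 100% = reference agonist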
# Target sequence (P35869 whole entry, looked up): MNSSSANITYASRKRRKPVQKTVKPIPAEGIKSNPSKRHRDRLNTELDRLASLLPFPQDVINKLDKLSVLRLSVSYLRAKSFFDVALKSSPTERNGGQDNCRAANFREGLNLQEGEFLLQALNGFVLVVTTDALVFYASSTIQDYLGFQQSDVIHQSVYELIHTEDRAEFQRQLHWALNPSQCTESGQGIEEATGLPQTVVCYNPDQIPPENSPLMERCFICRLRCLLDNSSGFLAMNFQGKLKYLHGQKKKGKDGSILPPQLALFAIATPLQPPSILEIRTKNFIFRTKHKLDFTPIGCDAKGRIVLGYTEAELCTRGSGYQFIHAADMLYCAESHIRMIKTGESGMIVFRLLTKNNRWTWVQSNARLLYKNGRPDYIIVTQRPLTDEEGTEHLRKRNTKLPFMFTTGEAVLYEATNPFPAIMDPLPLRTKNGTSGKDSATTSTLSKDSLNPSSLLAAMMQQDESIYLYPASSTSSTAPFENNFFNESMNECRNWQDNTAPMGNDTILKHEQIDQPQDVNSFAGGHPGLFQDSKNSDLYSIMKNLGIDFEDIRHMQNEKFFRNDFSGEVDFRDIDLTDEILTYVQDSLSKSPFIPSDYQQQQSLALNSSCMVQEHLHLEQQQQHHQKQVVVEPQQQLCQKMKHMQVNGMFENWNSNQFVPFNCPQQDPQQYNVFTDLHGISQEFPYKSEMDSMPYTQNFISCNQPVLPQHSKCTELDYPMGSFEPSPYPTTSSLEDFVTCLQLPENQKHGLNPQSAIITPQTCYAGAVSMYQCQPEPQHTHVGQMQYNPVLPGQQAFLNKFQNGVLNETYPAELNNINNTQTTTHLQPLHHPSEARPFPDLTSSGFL
# GAA850 FXN act: activators of GAA850 frataxin (FXN) promoter. HEK293 lucGAA850 FXN promoter luciferase reporter, 24 h; percent of 10 µM SAHA response. activation, % at 6 µM. hit rate 0.56% among 360,000;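 active = activation above the average of all compounds screened plus 3 SD, cutoff fixed separately per campaign, cut at about 7.5% in these data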;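 also: 0% = DMSO wells and 100% = 10 µM SAHA wells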
# esBAF inh: SWI/SNF esBAF complex inhibition | AID 602393 | reporter increase, % at 12.5 µM | hit rate 2% among 350,000 | mouse ES cells, Bmi1-luciferase knock-in reporter, 24 h; 100% = twice the neutral-well signal; in the data active = activation above about 40%;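 also: 0% = median of the plate's neutral control wells and 100% = double that signal; a rise in the Bmi1 reporter signal indicates esBAF inhibition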
# MITF TRPM1 HTS: MITF TRPM1 promoter activation in melanoma cells; SK-MEL-5 TRPM1-promoter luciferase, 24 h; % of positive control, neutral wells = 0; activation, % at 12.5 µM; hit rate 0.75% among 300,000; AID 588334;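 active = mean activation of at least 80% with every replicate also reaching 80%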;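 also: 0% = neutral control wells and 100% = parthenolide positive control wells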
# Wnt bcat act: activators of Wnt/beta-catenin signaling | Wnt/beta-catenin reporter cell assay, activator, plate reader | activation, % at 9.35 µM | hit rate 1.2% among 300,000; in the data active = activation above about 30%, passing the limit was not always enough;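 also: 0% = neutral control wells and 100% = positive control wells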
# An asterisk follows results filed as active; · = not tested or not shown.
SMILES,AHR act,GAA850 FXN act,esBAF inh,MITF TRPM1 HTS,Wnt bcat act
N#CC1C(C#N)C2CCC1C1C2N1c1ccccc1 (stereo unspecified),·,0.3,-4.2,-6.8,47.1*
COC(=O)[C@@H]1[C@@H](CO)[C@@H]2Cn3c(ccc(-c4ccccc4F)c3=O)[C@H]1N2C(=O)C1CC1,·,·,-4.9,·,·
CCN1[C@@H]2c3ccc(-c4ccc(OC)cc4)c(=O)n3C[C@H]1[C@H](CO)[C@H]2C(=O)OC,·,·,-5.5,·,·
COc1ccc(CC2(CCc3ccncc3)C(=O)NC(=O)NC2=O)cc1OC,-0.8,0.3,-2.9,-0.1,36.6*
COCCOC(=O)c1c(N)n(Cc2ccccc2)c2nc3ccccc3nc12,12.7,-1.5,-11.0,-6.8,-4.0
COC(=O)C[C@@H]1CC[C@H]2NC[C@H](O)COC[C@@H]2O1,·,·,-5.0,·,·
Cc1cc(C(=O)Nc2ccccc2)nn1C(C)(C)C,-3.9,2.8,·,·,36.6*
Cc1nn(Cc2ccccc2Cl)c(C)c1C(=O)OCC(=O)NC1CCCC(C)C1C (stereo unspecified),0.0,0.0,·,-1.7,-3.4
O=C(O)[C@H]1[C@H](CO)[C@H]2Cn3c(ccc(-c4ccccc4F)c3=O)[C@@H]1N2C(=O)Nc1ccccc1,·,·,-4.0,·,·
CC=Cc1ccc2n(c1=O)C[C@@H]1[C@@H](CO)[C@H](C(=O)OC)[C@H]2N1C(=O)CC1CC1 (mixture of isomers),·,·,-6.9,·,·
N[C@@H](Cc1c[nH]c2ccccc12)c1nnc(SCc2ccccc2)o1,74.4*,0.2,1.2,3.8,·
C/C(=N\NC(=O)c1ccccc1)c1c(O)n(Cc2ccccc2)c(=O)[nH]c1=O,7.6,4.0,·,·,14.8
NNP(=O)(CC(=O)c1ccccc1)c1ccccc1 (stereo unspecified),1.4,1.8,·,·,-1.8
Cc1noc(C)c1CSCC(=O)Nc1ccc(C#N)c(Cl)c1,0.9,-1.3,-1.0,5.7,-2.0
CCCCn1c(=O)c(C=Nc2cccnc2Cl)c(O)n(CCCCl)c1=O,14.7,2.2,·,-14.0,51.3*
COC(=O)C1=C(c2ccc(Cl)c(C(F)(F)F)c2)C[C@@H]2CC[C@H]1N2C(=O)NCc1ccc2c(c1)OCO2,0.2,0.4,11.0,-0.4,57.4*
CN(C)[C@@H]1C(=O)C(C(N)=O)=C(O)[C@@]2(O)C(=O)C3=C(O)c4c(O)cccc4[C@@](C)(O)[C@H]3[C@H](O)[C@@H]12,2.7,1.9,-0.7,0.2,-3.1
COC(=O)[C@H]1[C@H](CO)[C@H]2Cn3c(cccc3=O)[C@@H]1N2C(=O)C1CC1,·,·,0.4,·,·
O=C(Cc1cccnc1)N1CCCCN2[C@H](CO)[C@@H](c3ccc(C#CC4(O)CCCC4)cc3)[C@@H]2C1,·,·,11.0,·,·
O=C(c1ccc2c(c1)OCO2)C1CCCN(Cc2c(F)cccc2Cl)C1 (stereo unspecified),48.2*,-1.2,-3.5,-6.5,0.0
COc1cc2c(cc1OC)-c1c3c(cc4c1[C@@H](C2)N(C)CC4)OCO3,54.9*,-0.2,0.5,5.5,2.0
COc1ccc(-n2c(-c3ccc(C)cc3)nc3ccccc3c2=O)cc1,0.1,2.1,·,·,-0.4
Cc1cc(C)cc(OCCOc2cccc(C=C3C(=O)NC(=O)NC3=O)c2)c1,8.1,1.8,14.8,·,2.5
CN1C(=O)NC(=O)C(N=Nc2ccc(Cl)cc2)C1=O (stereo unspecified),·,4.9,41.5*,10.6,17.6
Cc1ccc(OCCOc2cccc(C=C3C(=O)NC(=O)NC3=O)c2)cc1,-0.8,3.4,-0.7,-35.2,36.7*
SMILES,AHR act,GAA850 FXN act,esBAF inh,MITF TRPM1 HTS,Wnt bcat act
C=CCN1C(=O)NC(=O)/C(=C\c2ccc(-c3ccccc3[N+](=O)[O-])o2)C1=O,10.1,3.5,·,-25.6,47.6*
CC=Cc1ccc2n(c1=O)C[C@@H]1[C@@H](CO)[C@H](C(=O)N(C)C)[C@H]2N1C (mixture of isomers),·,·,-2.4,·,·
O=C(O)[C@@H]1[C@@H](CO)[C@@H]2Cn3c(ccc(-c4ccccc4)c3=O)[C@H]1N2CC1CCCCC1,·,·,-6.0,·,·
CCCCc1nc2ccccc2c(=O)n1-c1ccccc1O,73.0*,3.0,-6.7,-13.4,-1.1
N#Cc1ccc(-c2ccc([C@H]3[C@H](CO)N4CCCCN(C(=O)Cc5ccccc5)C[C@@H]34)cc2)cc1,·,·,4.1,·,·
Nc1ccccc1C(=O)OCCc1ccccc1,-1.8,1.0,17.3,85.4*,67.6*
CN1C(=O)C(=Cc2c(OCc3cnc(Cl)s3)ccc3ccccc23)C(=O)N(C)C1=O,8.3,5.2,49.9*,33.7,5.5
COC(=O)[C@@H]1[C@@H](CO)[C@@H]2Cn3c(ccc(C4=CCCCC4)c3=O)[C@H]1N2CC1CCCC1,·,·,1.1,·,·
Cc1cc(C(=O)Nc2ccc3c(c2)OCCO3)nn1C(C)(C)C,4.2,6.0,33.9,·,55.7*
COC(=O)[C@H]1[C@H](CO)[C@H]2Cn3c(ccc(/C=C/c4ccccc4)c3=O)[C@@H]1N2CC1CCCC1,·,·,9.5,·,·
O=C(O)[C@@H]1[C@@H](CO)[C@@H]2Cn3c(ccc(C4=CCCCC4)c3=O)[C@H]1N2CCc1ccccc1,·,·,0.1,·,·
CN(C)[C@@H]1C(=O)C(C(N)=O)=C(O)[C@@]2(O)C(=O)C3=C(O)c4c(O)cccc4[C@@](C)(O)C3C[C@@H]12 (stereo partly specified),0.4,18.6*,7.7,-2.1,-2.9
CCCN1[C@@H]2c3ccc(-c4ccccc4)c(=O)n3C[C@H]1[C@H](CO)[C@H]2C(=O)OC,·,·,-1.7,·,·
CC1CN=C(NC(C)c2ccccc2)S1 (stereo unspecified),-2.1,4.5,9.0,1.5,-0.6
CCN(CC)c1ccc(C=C2C(=O)N(C)C(=S)N(C)C2=O)o1,10.1,0.8,·,29.1,13.5
Oc1c(Cl)c(Cl)c(Cl)c(Cl)c1Cl,78.7*,-1.5,-0.2,3.1,-2.5
Fc1cccc(F)c1-c1nc(-c2ccc(Cl)cc2)no1,72.6*,4.9,64.4*,·,64.5*
COc1ccc(-c2cc(=NCCC(=O)O)c3cc(C)ccc3o2)cc1,·,0.9,68.9*,112.5*,13.5
O=C(C1CCN(c2nc3ccc(Br)cc3s2)CC1)N1CCC2(CC1)OCCO2,-3.6,-1.4,64.1*,19.5,·
CCC(=Nc1ccccc1N)c1c(O)[nH]c(=O)[nH]c1=O,15.6,4.6,50.6*,-2.0,9.5
COc1ccc(C(=O)N2CCC3(CC2)OCCO3)cc1,-1.1,2.5,0.2,·,1.0
COc1ccc(-c2ccc3n(c2=O)C[C@@H]2[C@@H](CO)[C@H](C(=O)O)[C@H]3N2C(=O)c2ccccc2F)cc1,·,·,-0.8,·,·
Cc1nc2c(c(C)nn2-c2ccccc2)c(C)c1CCC(=O)N1CCC2(CC1)OCCO2,0.5,1.8,54.7*,5.5,·
COc1ccc2c3c([nH]c2c1)C(C)=NCC3,49.6*,0.6,5.8,-6.9,-3.0
Cn1c(O)c(Cc2ccc(OCc3ccccc3)cc2)c(=O)n(C)c1=O,1.9,1.0,14.7,43.9,33.3*
SMILES,AHR act,GAA850 FXN act,esBAF inh,MITF TRPM1 HTS,Wnt bcat act
O=C1NC(=O)N(Cc2ccco2)C(=O)/C1=C/c1ccc(-c2cccc([N+](=O)[O-])c2)o1,5.1,2.6,·,-14.3,·
N#Cc1cc2c(nc1SCC(=O)Nc1ccc(Cl)cc1)C1CCN2CC1,6.5,6.9,46.5*,6.3,10.1
CCCCn1c(O)c(C(C)=NCc2ccco2)c(=O)[nH]c1=O,-1.3,1.1,-7.3,·,45.1*
COCC(C)OC(=O)c1c(N)n(Cc2ccco2)c2nc3ccccc3nc12 (stereo unspecified),62.6*,2.0,6.4,-15.5,-1.3
CCC(=NCCCn1ccnc1)c1c(O)n(Cc2ccccc2)c(=O)[nH]c1=O,47.5*,0.3,·,·,·
N#Cc1cc2c(nc1SCC(=O)Nc1cc(Cl)ccc1Cl)C1CCN2CC1,-11.7,3.9,57.6*,-5.1,21.7
